Among the data in PubChem BioAssay (EPA / NIEHS) are outcome and AC50 values, retold here.

Read-out in assay [1]: Cyclin Dependent Kinase Inhibitor 1A (CDKN1A), CDKN1A (gene 1026)
The assay is described as follows: LTEA_HepaRG_CDKN1A: Life Technologies and Expression Analysis (LTEA) Assay for Cyclin Dependent Kinase Inhibitor 1A (CDKN1A) using HepaRG (AID 2283450). As to conditions: mRNA level, 48 h; actives raise or lower the signal. In a few lines: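 Read-out is CDKN1A mRNA by TaqMan qRT-PCR, normalized to three housekeeping genes and fitted in both directions against the DMSO baseline. Human HepaRG cells were treated 48 h with test chemicals up to 100 uM in half-log steps, 0.5% DMSO.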

Read-out in assay [2]: Cyclin D1 (CCND1), CCND1 (gene 595)
The assay is described as follows: LTEA_HepaRG_CCND1: Life Technologies and Expression Analysis (LTEA) Assay for Cyclin D1 (CCND1) using HepaRG (AID 2283451). As to conditions: mRNA level, 48 h; actives raise or lower the signal. The essentials: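 HepaRG plated 48 h, medium switched to serum-free induction medium, chemicals added in duplicate (top 100 uM, half-log steps, 0.5% DMSO) for 48 h, cells lysed, RNA measured by TaqMan qRT-PCR.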

Read-out in assay [3]: catalase (CAT), CAT (gene 847)
The assay is described as follows: LTEA_HepaRG_CAT: Life Technologies and Expression Analysis (LTEA) Assay for catalase (CAT) using HepaRG (AID 2283452). The following applies: mRNA level, 48 h; actives raise or lower the signal. In a few lines: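 Differentiated HepaRG cells in serum-free induction medium were dosed 48 h in duplicate, eight half-log concentrations from 100 uM in 0.5% DMSO. Transcript measured by TaqMan qRT-PCR, normalised to ACTB/GAPDH/POLR2A, fitted bidirectionally against DMSO.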

Read-out in assay [4]: flavin-containing dimethylaniline monooxygenases 3 (FMO3), FMO3 (gene 2328)
The assay is described as follows: LTEA_HepaRG_FMO3: Life Technologies and Expression Analysis (LTEA) Assay for flavin-containing dimethylaniline monooxygenases 3 (FMO3) using HepaRG (AID 2283453). As to conditions: mRNA level, 48 h; actives raise or lower the signal. In a few lines:
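FMO3 transcript quantified by TaqMan qRT-PCR against three housekeeping genes after 48 h chemical exposure of HepaRG cells. Eight-point half-log series, top 100 uM, 0.5% DMSO vehicle; phenobarbital 1mM induction control; up- or down-regulation fitted.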

Read-out in assay [5]: Cytochrome P450 (CYP1A1), CYP1A1 (gene 1543)
The assay is described as follows: LTEA_HepaRG_CYP1A1: Life Technologies and Expression Analysis (LTEA) Assay for Cytochrome P450 (CYP1A1) using HepaRG (AID 2283454). The following applies: mRNA level, 48 h; actives raise or lower the signal. In a few lines:
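HepaRG, 48 h post-plating switched to serum-free induction medium; 8-pt conc-response (top 100 uM, half-log, 0.5% DMSO), duplicates, 48 h. Lysis in RLT, TaqMan qRT-PCR for CYP1A1; gain or loss vs DMSO.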

Read-out in assay [6]: Forkhead box O1 (FOXO1), FOXO1 (gene 2308)
The assay is described as follows: LTEA_HepaRG_FOXO1: Life Technologies and Expression Analysis (LTEA) Assay for Forkhead box O1 (FOXO1) using HepaRG (AID 2283456). As to conditions: mRNA level, 48 h; actives raise or lower the signal. In a few lines: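 Using one lot of HepaRG hepatic cells kept in 0.5% DMSO, the team applied test chemicals in duplicate, half-log dilutions from 100 uM, for 48 h. Expression, normalised to ACTB/GAPDH/POLR2A, was compared with vehicle in either direction.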

Read-out in assay [7]: Forkhead box O3 (FOXO3), FOXO3 (gene 2309)
The assay is described as follows: LTEA_HepaRG_FOXO3: Life Technologies and Expression Analysis (LTEA) Assay for Forkhead box O3 (FOXO3) using HepaRG (AID 2283459). As to conditions: mRNA level, 48 h; actives raise or lower the signal. In a few lines:
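Gene-expression endpoint: FOXO3 transcript level by qRT-PCR in HepaRG cultures treated 48 h with chemicals up to 100 uM (half-log, 0.5% DMSO vehicle).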

Read-out in assay [8]: ABC Transporter (ABCB1), ABCB1 (gene 5243)
The assay is described as follows: LTEA_HepaRG_ABCB1: Life Technologies and Expression Analysis (LTEA) Assay for ABC Transporter (ABCB1) using HepaRG (AID 2283460). As to conditions: mRNA level, 48 h; actives raise or lower the signal. In a few lines: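 Human liver HepaRG line treated 48 h with up to 100 uM compound (eight half-log points, 0.5% DMSO); ABCB1 mRNA change fitted bidirectionally against DMSO controls.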

Read-out in assay [9]: growth arrest and DNA damage 45 (GADD45B), GADD45B (gene 4616)
The assay is described as follows: LTEA_HepaRG_GADD45B: Life Technologies and Expression Analysis (LTEA) Assay for growth arrest and DNA damage 45 (GADD45B) using HepaRG (AID 2283461). As to conditions: mRNA level, 48 h; actives raise or lower the signal. In a few lines:
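HepaRG, ~100,000 cells/well, 48 h plating; serum-free induction medium; cpd 100 uM top, half-log x8, 0.5% DMSO, duplicate, 48 h; lysis in RLT, RNA isolation, qRT-PCR; norm ACTB/GAPDH/POLR2A; bidirectional fit vs DMSO.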

Read-out in assay [10]: ABC Transporter (ABCC3), ABCC3 (gene 8714)
The assay is described as follows: LTEA_HepaRG_ABCC3: Life Technologies and Expression Analysis (LTEA) Assay for ABC Transporter (ABCC3) using HepaRG (AID 2283462). The following applies: mRNA level, 48 h; actives raise or lower the signal. In a few lines:
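Human HepaRG, 48 h dosing, 8-pt half-log series from 100 uM, 0.5% DMSO vehicle, duplicates. ABCC3 mRNA by TaqMan qRT-PCR, housekeeping-normalized; bidirectional curve fit vs DMSO.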

Read-out in assay [11]: ABC Transporter (ABCB11), ABCB11 (gene 8647)
The assay is described as follows: LTEA_HepaRG_ABCB11: Life Technologies and Expression Analysis (LTEA) Assay for ABC Transporter (ABCB11) using HepaRG (AID 2283463). As to conditions: mRNA level, 48 h; actives raise or lower the signal. The essentials: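 Using HepaRG cultures held in 0.5% DMSO, chemicals were tested at half-log dilutions from 100 uM for 48 h. Induction or suppression of ABCB11 mRNA, normalized to ACTB, GAPDH and POLR2A, was fitted bidirectionally against vehicle.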

Read-out in assay [12]: ABC Transporter (ABCC2), ABCC2 (gene 1244)
The assay is described as follows: LTEA_HepaRG_ABCC2: Life Technologies and Expression Analysis (LTEA) Assay for ABC Transporter (ABCC2) using HepaRG (AID 2283464). As to conditions: mRNA level, 48 h; actives raise or lower the signal. The essentials:
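HepaRG, 48 h post-plating; serum-free induction medium; cpd 8-pt, 100 uM top, half-log, 0.5% DMSO, duplicate, 48 h. Readout: ABCC2 mRNA by qRT-PCR, norm. ACTB/GAPDH/POLR2A. Bidirectional fit vs DMSO baseline.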

Read-out in assay [13]: Broad substrate specificity ATP-binding cassette transporter ABCG2 (Homo sapiens) (UniProt Q9UNQ0)
The assay is described as follows: LTEA_HepaRG_ABCG2: Life Technologies and Expression Analysis (LTEA) Assay for ABC Transporter (ABCG2) using HepaRG (AID 2283465). As to conditions: mRNA level, 48 h; actives raise or lower the signal. In a few lines:
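Gene expression of ABCG2 in HepaRG liver cells is quantified by qRT-PCR following 48 h exposure across an eight-point series topping at 100 uM. Values come from bidirectional fitting relative to DMSO vehicle.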

Read-out in assay [14]: ATP-citrate lyase (ACLY), ACLY (gene 47)
The assay is described as follows: LTEA_HepaRG_ACLY: Life Technologies and Expression Analysis (LTEA) Assay for ATP-citrate lyase (ACLY) using HepaRG (AID 2283466). As to conditions: mRNA level, 48 h; actives raise or lower the signal. In a few lines:
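ACLY expression changes in human HepaRG liver cells are quantified by qRT-PCR after 48 h exposure to test chemicals (maximum 100 uM, half-log steps). Values are fitted in both directions relative to 0.5% DMSO vehicle.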

Read-out in assay [15]: Peroxisomal acyl-coenzyme A oxidase 1 (ACOX1) gene, ACOX1 (gene 51)
The assay is described as follows: LTEA_HepaRG_ACOX1: Life Technologies and Expression Analysis (LTEA) Assay for Peroxisomal acyl-coenzyme A oxidase 1 (ACOX1) gene using HepaRG (AID 2283467). The following applies: mRNA level, 48 h; actives raise or lower the signal. In a few lines:
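Human HepaRG hepatic cultures, 48 h treatment with test chemicals up to 100 uM. ACOX1 expression read by qRT-PCR relative to 0.5% DMSO vehicle.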

Read-out in assay [16]: Alkaline Phosphatase, Placental (ALPP) gene, ALPP (gene 250)
The assay is described as follows: LTEA_HepaRG_ALPP: Life Technologies and Expression Analysis (LTEA) Assay for Alkaline Phosphatase, Placental (ALPP) gene using HepaRG (AID 2283468). As to conditions: mRNA level, 48 h; actives raise or lower the signal. The essentials: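 HepaRG, 48 h plating then 48 h dosing, serum-free induction medium, 0.5% DMSO. 8 conc, half-log, max 100 uM, duplicates. Endpoint: ALPP transcript by qRT-PCR, housekeeping-normalized; gain or loss fitted vs DMSO.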

Read-out in assay [17]: Cyclin D2 (CCND2), CCND2 (gene 894)
The assay is described as follows: LTEA_HepaRG_CCND2: Life Technologies and Expression Analysis (LTEA) Assay for Cyclin D2 (CCND2) using HepaRG (AID 2283449).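 Note: CCND2 transcript measured by TaqMan qRT-PCR and normalised to three housekeeping genes.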 As to conditions: mRNA level, 48 h; actives raise or lower the signal. The essentials: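 In this HepaRG study, an eight-point concentration series (max 100 uM, 0.5% DMSO) is applied for 48 h. CCND2 mRNA change is derived by qRT-PCR normalised to ACTB, GAPDH and POLR2A.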

A short description of assay [18]: CEETOX_H295R_TESTO: CeeTox H295R High-throughput Steroidogenesis Assay for Testosterone (TESTO) (AID 2283457). The following applies: actives raise or lower the signal. The essentials:
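H295R, passage ≤10, 48 h dosing; media extracted with MTBE → HPLC-MS/MS for testosterone; 7-pt standard curve sets LLOQ/ULOQ; bidirectional fit vs DMSO; MTT viability same wells.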

Read-out in assay [19]: CFLAR gene, CFLAR (gene 8837)
The assay is described as follows: LTEA_HepaRG_CFLAR: Life Technologies and Expression Analysis (LTEA) Assay for CFLAR gene using HepaRG (AID 2283455). As to conditions: mRNA level, 48 h; actives raise or lower the signal. In a few lines:
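Gain- or loss-of-signal changes in CFLAR transcript were fitted bidirectionally relative to 0.5% DMSO. Cells (HepaRG, duplicate wells) were dosed for 48 h across eight half-log concentrations topping at 100 uM; quantitation by TaqMan qRT-PCR.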

Read-out in assay [20]: growth arrest and DNA damage 45 (GADD45A), GADD45A (gene 1647)
The assay is described as follows: LTEA_HepaRG_GADD45A: Life Technologies and Expression Analysis (LTEA) Assay for growth arrest and DNA damage 45 (GADD45A) using HepaRG (AID 2283458). As to conditions: mRNA level, 48 h; actives raise or lower the signal. In a few lines:
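Transcript induction or loss, quantified by TaqMan qRT-PCR against three housekeeping genes, is the read-out. HepaRG cells received chemicals for 48 h across eight half-log concentrations from 100 uM in 0.5% DMSO; gain and loss fitted relative to DMSO.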

Active and inactive are the calls of the source. Rule for the calls: active = hit-call score of the fitted dose curve at least 0.9, where 1 is the maximum; inactive = score below 0.9.

Sequence of Broad substrate specificity ATP-binding cassette transporter ABCG2 (Homo sapiens) (Q9UNQ0 whole entry, looked up): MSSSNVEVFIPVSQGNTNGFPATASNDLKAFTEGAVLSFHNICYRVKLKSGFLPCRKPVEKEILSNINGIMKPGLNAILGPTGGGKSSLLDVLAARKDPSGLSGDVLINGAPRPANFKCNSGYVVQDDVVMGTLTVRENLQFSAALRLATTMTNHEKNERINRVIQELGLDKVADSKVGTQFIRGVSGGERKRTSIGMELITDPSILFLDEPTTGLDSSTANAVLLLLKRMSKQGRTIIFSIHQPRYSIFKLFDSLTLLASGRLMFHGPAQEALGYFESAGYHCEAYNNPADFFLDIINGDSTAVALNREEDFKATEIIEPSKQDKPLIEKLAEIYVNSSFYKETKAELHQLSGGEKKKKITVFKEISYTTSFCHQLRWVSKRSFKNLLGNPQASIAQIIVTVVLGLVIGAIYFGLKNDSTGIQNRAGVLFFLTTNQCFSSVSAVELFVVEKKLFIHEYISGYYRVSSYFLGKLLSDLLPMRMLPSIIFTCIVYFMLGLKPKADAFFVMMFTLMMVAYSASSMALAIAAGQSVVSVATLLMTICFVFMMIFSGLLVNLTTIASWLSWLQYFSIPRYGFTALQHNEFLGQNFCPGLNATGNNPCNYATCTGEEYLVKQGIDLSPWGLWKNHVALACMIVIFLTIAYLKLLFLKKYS

A word on the AC50: it is the midpoint of the concentration-response curve, whichever way the signal moves. Regarding `CCCCCCC(=O)OCC`, the molecule was called inactive in assay [1], in [2], in [3], in assay [4], in assay [6] and in assay [7]. Also, the result in assay [8], in assay [9], in assay [10], in assay [11], in [12] and in assay [13] was inactive. The molecule was called inactive in [14], in assay [15] and in assay [16]. Further, the AC50 in assay [5] is 33.1 µM (active).
On to `Cc1ccc(Cl)cc1`, for which the result in assay [17], in assay [1], in assay [2], in [3], in assay [4] and in [5] was inactive. Besides, the call in assay [6], in [7], in assay [9], in assay [10], in assay [11] and in [12] was inactive. Further, the molecule was classed as inactive in [13], in [14], in assay [15] and in [16].
On to `Cc1cccc(Nc2cc(Cl)nc(SCC(=O)O)n2)c1C`, for which the molecule was classed as inactive in [1], in assay [2], in assay [3], in assay [4], in assay [6] and in assay [18]. Moreover, the result in [7], in assay [9], in assay [10], in assay [11], in assay [13] and in assay [14] was inactive. Further, the molecule was classed as inactive in assay [16]. The AC50 in assay [5] is 50 µM (active); in assay [8], 50 µM (active); in [12], 82.3 µM (active); in assay [15], 10.9 µM (active).
With `CC(=O)C(C)=CC1C(C)=CCCC1(C)C` (configuration not stated), the molecule was called inactive in [1], in assay [2], in [3], in assay [4], in assay [5] and in [19]. Further, the result in assay [6], in assay [20], in [7], in assay [8], in assay [9] and in [10] was inactive. Besides, the molecule was classed as inactive in [11], in assay [12], in assay [13], in [14], in assay [15] and in [16].
